For 13 compounds, Potency, activity, negative = cell killing and max response results are on record in PubChem BioAssay (NCATS).

Unmarked numbers belong to inactive results. Inconclusive results are not listed. Active and inactive are the calls of the source. Unless noted, calls come from the whole dose curve; as a rule, active = well fitted curve in the direction sought with a large enough effect; inconclusive = small, poorly fitted or top-dose-only effect, or another doubt; inactive = no such curve, though single readings can be large; an effect the other way counts as inactive or inconclusive.

One assay relates to Hek293T. As to the kind of experiment: Primary qHTS to identify gynecologic anti-cancer compounds using libraries of approved drugs and bioactive compounds (AID 1345084). Note: nearly all actives have a fitted effect of over 55% in size. Note: potency is the fitted concentration of half-maximal effect. The conditions noted are these: Gynecologic cancer cell panel viability, ATPlite luminescence, 48 h, control line for the selectivity index; series mostly up to 57.5 µM. An outline of the steps: (§1)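 Five-concentration response, 48 h; readout is ATP-driven luciferase luminescence.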
A general note: Quantitative high-throughput screening tests each substance at several concentrations.

For another assay, the system named is JEG-3. Described as above. The conditions noted are these: Gynecologic cancer cell panel viability, ATPlite luminescence, 48 h; series mostly up to 57.5 µM. An outline of the steps: as §1
Another assay has as its system OV90. The assay is described as above. The conditions noted are these: Gynecologic cancer cell panel viability, ATPlite luminescence, 48 h; series mostly up to 57.5 µM. The essentials:
as §1
(In general: In ATP-based viability assays light output follows the ATP content of the culture.)

In a further assay the test system is SKOV3. The assay is described as above. As to conditions: Gynecologic cancer cell panel viability, ATPlite luminescence, 48 h; series mostly up to 57.5 µM. The essentials: as §1
Assay [1] in a line: Drug repurposing screens with cells derived from glioblastoma tumor samples (AID 1345199). For activity, negative = cell killing: % is set by controls: 0 for no effect and ±100 for the full control effect. Note: nearly all actives have a fitted effect of over 40% in size. Note: potency is the fitted concentration of half-maximal effect. As to conditions: GBM patient neurospheres viability, ATP luminescence, 48 h. An outline of the steps:
(§2)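 Primary testing used CD133+ neurospheres from four GBM patients, seven concentrations, 48 h exposure and ATP-based viability; confirmation added three slower-growing patient lines.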

Another assay deals with CAOV3. As to the kind of experiment: Primary qHTS to identify gynecologic anti-cancer compounds using libraries of approved drugs and bioactive compounds (AID 1345084). Note: nearly all actives have a fitted effect of over 55% in size. Note: potency is the fitted concentration of half-maximal effect. The conditions noted are these: Gynecologic cancer cell panel viability, ATPlite luminescence, 48 h; series mostly up to 57.5 µM. The essentials: as §1
Another assay has as its system CASKI. The description is as above. As to conditions: Gynecologic cancer cell panel viability, ATPlite luminescence, 48 h; series mostly up to 57.5 µM. An outline of the steps: as §1
Another assay has as its system Es-2. Described as above. As to conditions: Gynecologic cancer cell panel viability, ATPlite luminescence, 48 h; series mostly up to 57.5 µM. An outline of the steps: as §1
The test system of a further assay is HeLa. The assay is described as above. The conditions noted are these: Gynecologic cancer cell panel viability, ATPlite luminescence, 48 h; series mostly up to 57.5 µM. An outline of the steps:
as §1

The test system of the next assay is PA-1. The assay is described as above. As to conditions: Gynecologic cancer cell panel viability, ATPlite luminescence, 48 h; series mostly up to 57.5 µM. The essentials:
as §1

For another assay, the system named is Tov-21-G. The assay is described as above. The conditions noted are these: Gynecologic cancer cell panel viability, ATPlite luminescence, 48 h; series mostly up to 57.5 µM. The essentials: as §1
Another assay concerns Tov112D. The description is as above. As to conditions: Gynecologic cancer cell panel viability, ATPlite luminescence, 48 h; series mostly up to 57.5 µM. The essentials:
as §1

For the next assay, the system named is astro. As to the kind of experiment: Drug repurposing screens with cells derived from glioblastoma tumor samples (AID 1345199). For activity, negative = cell killing: % is set by controls: 0 for no effect and ±100 for the full control effect. Note: nearly all actives have a fitted effect of over 40% in size. Note: potency is the fitted concentration of half-maximal effect. As to conditions: viability, ATP luminescence, 48 h; series mostly up to 45.9 µM. An outline of the steps:
as §2

For assay [2], the target named is Nuclear receptor subfamily 1 group I member 2 (Rattus norvegicus) (UniProt Q9R1A7). In words: qHTS assay for small molecule activators of the rat pregnane X receptor (rPXR) signaling pathway (AID 651751; call rule not given here; note: 0% is about no effect). The conditions noted are these: rPXR reporter cells, luciferase (One-Glo), 24 h.
Chain of Nuclear receptor subfamily 1 group I member 2 (Rattus norvegicus) (Q9R1A7 whole entry, looked up): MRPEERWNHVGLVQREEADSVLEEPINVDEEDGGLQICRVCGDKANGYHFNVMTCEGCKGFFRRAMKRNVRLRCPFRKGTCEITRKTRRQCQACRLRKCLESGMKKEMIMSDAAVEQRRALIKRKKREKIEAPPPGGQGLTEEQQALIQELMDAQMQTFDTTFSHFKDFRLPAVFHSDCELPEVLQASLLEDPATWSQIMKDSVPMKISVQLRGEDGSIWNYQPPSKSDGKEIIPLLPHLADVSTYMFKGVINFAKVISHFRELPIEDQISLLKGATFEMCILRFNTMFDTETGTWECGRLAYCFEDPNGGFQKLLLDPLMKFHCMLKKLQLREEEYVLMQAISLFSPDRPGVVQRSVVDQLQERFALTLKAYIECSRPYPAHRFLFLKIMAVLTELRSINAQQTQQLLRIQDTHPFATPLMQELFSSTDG
A short description of assay [3]: qHTS assay to identify inhibitors of the type 1 interferon - major histocompatibility complex class I in skeletal muscle: Counter screen cell viability and HiBit confirmation (AID 1347412). Note: % is set by controls: 0 for no effect and ±100 for the full control effect; nearly all actives have a fitted effect of over 60% in size. As to conditions: iHSKM muscle cells + IFN-b, HiBiT or CellTiter-Glo, 24 h; Potency: HiBiT; Viability, at 45.9 µM (top of the series). An outline of the steps: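 Duplicate plates, pinned identically: one read for HiBiT-tagged endogenous HLA-B luminescence, the other for ATP-content viability via CellTiter Glo. Cells were genome-engineered human myoblasts given 4 ng/ml IFN-b; compounds 12-pt, 1:3 from 46 uM final; 24 hr exposure.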

[4] abbreviates: at 45.9 µM (top of the series), tumour line B.
Setting [5] is: at 45.9 µM (top of the series), tumour line D.

In the case of `Clc1ccc(COC(Cn2ccnc2)c2ccc(Cl)cc2Cl)cc1` (stereo not drawn), the Potency entry with Hek293T and in the assay with JEG-3 was “inactive” each time. Further, the Potency with OV90 was 17800 nM (active); in the assay with SKOV3 it was 28200 nM (active); in [1] (tumour line A) it was 2240 nM (active); in [1] (tumour line D), 12600 nM (active).
On to `CC(=O)Nc1cc([As](=O)(O)O)ccc1O`, for which the Potency entry with CAOV3, in the assay with CASKI, with Es-2, with HeLa, in the assay with JEG-3 and in the assay on OV90 was “inactive” each time. In addition, the Potency entry with PA-1, with SKOV3, in the assay on Tov-21-G, with Tov112D and in the assay with astro was “inactive” each time. Further, the activity, negative = cell killing was -26.4% in assay [1] (setting [4]) and -5.27% in assay [1] (setting [5]).
For the compound `Cc1cc(SCc2sc(-c3ccc(C(F)(F)F)c(F)c3)nc2C)ccc1OCC(=O)O`, the Potency entry in the assay with CAOV3, with CASKI, in the assay on Es-2, in the assay on HeLa, in the assay on Hek293T and in the assay with OV90 was “inactive” each time. In addition, the Potency result in the assay on PA-1, in the assay on Tov-21-G and in the assay on Tov112D was “inactive” each time. In addition, the max response in assay [2] was 13%.
On to `COC[C@H]1OC(=O)c2coc3c2[C@@]1(C)C1=C(C3=O)C2CCC(=O)[C@@]2(C)C[C@H]1OC(C)=O` (stereo partly drawn), for which the Potency entry with CAOV3, in the assay with CASKI, in the assay on Es-2, with HeLa, in the assay on Hek293T and in the assay on JEG-3 was “inactive” each time. In addition, the Potency result (in the assay on OV90; in the assay on Tov-21-G; with Tov112D; in assay [3]) was “inactive” each time.
On to `CO[C@]12CC[C@@]3(C[C@@H]1[C@](C)(O)C(C)(C)C)[C@@H]1Cc4ccc(O)c5c4[C@@]3(CCN1CC1CC1)[C@H]2O5`, for which the Potency entry in the assay with JEG-3 is “inactive”. Besides, the Potency in the assay on astro is 31600 nM (active).
On to `CN(C)CCc1ccc(O)cc1`, for which the Potency result in the assay with CAOV3, with CASKI, in the assay on Es-2, in the assay on HeLa, in the assay with Hek293T and with JEG-3 was “inactive” each time. Also, the Potency result with PA-1, in the assay on SKOV3, in the assay with Tov-21-G, with Tov112D and with astro was “inactive” in each case. Besides, the activity, negative = cell killing in assay [1] (setting [4]) is -0.64%; in assay [1] (setting [5]) it was -12.6%.
As to `CCC(COC(=O)c1cc(OC)c(OC)c(OC)c1)(c1ccccc1)N(C)C` (stereo not drawn), the Potency result in the assay with CAOV3, in the assay on CASKI, in the assay with Es-2, in the assay with HeLa, in the assay with JEG-3 and in the assay with OV90 was “inactive” each time. Besides, the Potency entry in the assay with PA-1, with Tov-21-G, in the assay with Tov112D and in the assay with astro was “inactive” each time.
In the case of `CNC(=O)N1N=C(c2ccc(N)cc2)c2cc3c(cc2CC1C)OCO3` (stereo not drawn), the Potency entry with Es-2, with JEG-3, in the assay on PA-1 and with Tov-21-G was “inactive” in each case.
In the case of `CCOC(=O)C1(c2ccccc2)CCN(CCC(C#N)(c2ccccc2)c2ccccc2)CC1`, the Potency entry in the assay on CAOV3, with CASKI, with HeLa, in the assay on JEG-3, in the assay on SKOV3 and in the assay on Tov-21-G was “inactive” in each case. Besides, the Potency result with Tov112D is “inactive”.
In the case of `CNC(=O)c1ccc(N2C(=S)N(c3ccc(C#N)c(C(F)(F)F)c3)C(=O)C23CCC3)cc1F`, the Potency entry in the assay on CAOV3, in the assay with CASKI, with Es-2, in the assay with HeLa, in the assay on JEG-3 and in the assay with OV90 was “inactive” each time. Moreover, the Potency entry in the assay with PA-1, with SKOV3, in the assay on Tov-21-G and in the assay with Tov112D was “inactive” in each case.
With `CN1C[C@H](CNC(=O)OCc2ccccc2)C[C@@H]2c3cccc4c3c(cn4C)C[C@H]21`, the Potency entry with CASKI, in the assay with Es-2, with HeLa, in the assay with Hek293T, in the assay with JEG-3 and in the assay with OV90 was “inactive” in each case. Also, the Potency result in the assay on PA-1, with Tov-21-G, with Tov112D and in the assay on astro was “inactive” throughout.
For the compound `Clc1ccc(CCC(Cn2ccnc2)Sc2c(Cl)cccc2Cl)cc1` (stereo not drawn), the Potency result in the assay on CAOV3, in the assay with CASKI, in the assay on Es-2, with HeLa, in the assay with JEG-3 and in the assay with Tov-21-G was “inactive” in each case. Further, the Potency result in the assay with Tov112D and in the assay with astro was “inactive” throughout. The activity, negative = cell killing in assay [1] (at 21.2 µM (top of the series), tumour line B) is -25.1%. For the same compound, the Potency in assay [1] (tumour line A) was 1120 nM (active).
Regarding `C=C(C)[C@H]1Cc2c(ccc3c2O[C@@H]2COc4cc(OC)c(OC)cc4[C@@H]2C3=O)O1`, the Potency was 1260 nM (active) in the assay with CASKI; 891 nM (active) in the assay with Hek293T; 1260 nM (active) in the assay with PA-1; 282 nM (active) in the assay on SKOV3; 3980 nM (active) in the assay with Tov-21-G; 1780 nM (active) with Tov112D. Besides, the Potency in the assay with astro was 562 nM (active). In addition, the max response in [2] is -14.4%.
